Screening results (PubChem BioAssay)
Sampled rows, rich in hits. Any-hit rate of the full collection: about 2.4%.
POLI inh: DNA polymerase iota (human) inhibition. Potency, µM (top dose mostly 115 µM), without a hit: at the top dose activity, negative = inhibition, most hits filed as inhibitors. 390,000 compounds, 1% hits. Pol iota fluorescent replication assay, 10 min. Q9UNA4
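Fluorescent replication assay read twice, at 0 min and 10 min after adding 50 nM (final) substrate. Enzyme (10 nM) and compounds were first incubated 15 min at room temperature; enzyme-free buffer wells were negative controls.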
FEN1 inh: inhibitors of human flap endonuclease 1; P39748; Recombinant FEN1 flap cleavage, fluorescence, 15 min; Potency, µM (highest dose often 114 µM), for the others: at the top dose activity change, negative = inhibition, hits mostly inhibitors; 390,000 compounds, 0.35% hits; AID 588795; note: % is set by controls: 0 for no effect and ±100 for the full control effect; nearly all actives have a fitted effect of over 65% in size
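In this screen, 50 nM flap DNA substrate was added to 10 nM FEN1 pretreated with compound for 15 min at room temperature; cleavage was followed with reads at 0 and 15 min, and Hill fitting gave concentration–response parameters.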
TDP1 inh: TDP1 (human) enzyme inhibition; 350,000 compounds, 0.28% hits; recombinant TDP1, AlphaScreen DNA substrate cleavage; AID 485290; Potency, µM (series often up to 130 µM), for the others: at the top dose activity change, negative = inhibition, hits mostly inhibitors; note: % is set by controls: 0 for no effect and ±100 for the full control effect; nearly all actives have a fitted effect of over 40% in size
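Tdp1 1 nM final; 15 min RT w/ cpd; substrate 15 nM, 5 min; beads 10 ug/ml, 10 min; AlphaScreen read. Neg ctrl: no enzyme.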
Pol beta inh: inhibitors of human DNA polymerase beta; AID 485314; Pol beta primer extension/strand displacement, fluorescence kinetic; P06746; Potency, µM (doses to about 114 µM), without a hit: at the highest dose activity change, negative = inhibition, hits mostly inhibitors; 340,000 compounds, 1.3% hits; note: % is set by controls: 0 for no effect and ±100 for the full control effect
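Kinetic readout of DNA synthesis with strand displacement by Pol beta. Compound and 10 nM enzyme sit 15 min at room temperature; 50 nM substrate starts the reaction, read immediately and at 10 min.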
Pol eta inh: DNA polymerase eta (human) inhibition. Potency, µM (titrated, usually from 114 µM), for inactives: at the top dose activity change, negative = inhibition, most hits filed as inhibitors. Q9Y253. recombinant Pol eta, fluorescent DNA replication assay. 390,000 compounds, 1.2% hits. AID 588591; note: % is set by controls: 0 for no effect and ±100 for the full control effect
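Fluorescent replication assay: 50 nM final substrate added after a 15 min room-temperature compound preincubation with 10 nM enzyme. Signal taken at 0 min and again at 10 min.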
Pol kappa inh: DNA polymerase kappa (human) inhibition; AID 588579; Q9UBT6; 400,000 compounds, 0.53% hits; purified Pol kappa, fluorescent DNA synthesis assay, 10 min; Potency, µM (series often up to 107 µM), for inactives: top-dose activity, negative = inhibition, most hits filed as inhibitors; note: % is set by controls: 0 for no effect and ±100 for the full control effect
Target sequence (Q9UBT6 whole entry, looked up): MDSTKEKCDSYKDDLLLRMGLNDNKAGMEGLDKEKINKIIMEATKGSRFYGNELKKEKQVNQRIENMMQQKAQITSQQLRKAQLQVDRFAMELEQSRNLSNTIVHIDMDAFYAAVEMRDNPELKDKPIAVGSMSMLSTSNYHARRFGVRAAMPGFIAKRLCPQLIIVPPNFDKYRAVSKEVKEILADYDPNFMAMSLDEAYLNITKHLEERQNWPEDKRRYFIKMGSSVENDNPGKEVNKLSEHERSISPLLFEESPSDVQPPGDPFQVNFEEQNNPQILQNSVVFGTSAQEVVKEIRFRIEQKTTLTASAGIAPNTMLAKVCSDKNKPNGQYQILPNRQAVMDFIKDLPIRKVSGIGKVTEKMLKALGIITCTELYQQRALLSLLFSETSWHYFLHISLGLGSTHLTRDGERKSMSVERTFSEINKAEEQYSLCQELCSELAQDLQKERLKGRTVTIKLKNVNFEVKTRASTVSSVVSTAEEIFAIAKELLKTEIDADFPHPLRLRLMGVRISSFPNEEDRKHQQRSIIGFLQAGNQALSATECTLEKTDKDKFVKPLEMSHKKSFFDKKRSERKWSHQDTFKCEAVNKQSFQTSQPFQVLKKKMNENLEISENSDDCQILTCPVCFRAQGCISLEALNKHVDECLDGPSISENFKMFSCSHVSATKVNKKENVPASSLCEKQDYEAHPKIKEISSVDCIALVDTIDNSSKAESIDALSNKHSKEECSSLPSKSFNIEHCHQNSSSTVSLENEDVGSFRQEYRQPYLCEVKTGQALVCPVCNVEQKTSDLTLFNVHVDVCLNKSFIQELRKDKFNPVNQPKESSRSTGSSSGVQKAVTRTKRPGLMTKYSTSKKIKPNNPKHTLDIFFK
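10 nM Pol kappa preincubated 15 min at room temperature with compounds, then reaction started with substrate at 50 nM final. Fluorescence read kinetically at 0 and 10 min; buffer-only wells served as negative control.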
An asterisk follows results filed as active; ? = inconclusive; · = no result given; [ ] = dose if it differs, or a comment. Calls come from the whole dose curve; as a rule, active = well fitted curve in the direction sought with a large enough effect; inconclusive = small, poorly fitted or top-dose-only effect, or another doubt; inactive = no such curve, though single readings can be large; an effect the other way counts as inactive or inconclusive. Potency is the fitted concentration of half-maximal effect.

SMILES	POLI inh	FEN1 inh	TDP1 inh	Pol beta inh	Pol eta inh	Pol kappa inh
O=C1NC(=S)N/C1=C/c1cccn1-c1ccc([N+](=O)[O-])cc1	56µM*	-19%	1%	7.9µM*	?	?
O=c1[nH]c(Nc2nc3ccccc3o2)nc2c1CCCC2	6%	25%	9%	2%	-1%	-6%
O=c1[nH]c(O)c(/C=C2\C=Nc3ccc(Br)cc32)[nH]1	26%	-19%	2%	20µM*	?	-13%
COCCCn1c(=O)/c(=C\c2ccccc2OC(F)F)s/c1=C(/C#N)C(=O)NC(C)C	1%	-1%	5%	-7%	-6%	-3%
O=C1Nc2ccccc2Oc2cc([N+](=O)[O-])ccc21	-23%	-9%	-3%	?	50µM*	-27%
CCCCCCCCCC[n+]1ccc(/C=C/c2c[nH]c3ccccc23)cc1	4%	89µM*	·	·	·	-7%
CC(C)OC(=O)N(C)C[C@@H]1OCc2cnnn2CCCC(=O)N([C@@H](C)CO)C[C@@H]1C	·	·	·	·	-2%	·
CCN(CC)S(=O)(=O)c1cccc(C(=O)N/N=C/c2c(C)nn(-c3ccccc3)c2Cl)c1	198%	3%	-5%	14µM*	-16%	0%
CC(C)(C)OC(=O)N1CC23CC(c4ccc(F)cc4)C(CC2S1(=O)=O)O3 (stereo unspecified)	-2%	-16%	5%	·	·	8%
COc1cccc(NS(=O)(=O)c2ccc3[nH]cc(C(=O)N(C)Cc4ccco4)c(=O)c3c2)c1	79µM*	-8%	-4%	?	?	?
O=C(COC(=O)c1ccc([N+](=O)[O-])s1)NCCc1ccccc1	56µM*	?	2%	·	?	?
COc1ccc(OCC(=O)Nc2ccc3c(c2)nc(CCn2ccccc2=O)n3C)cc1	56µM*	-13%	3%	?	-5%	-31%
Cc1cc(C)c(C)c(S(=O)(=O)N[C@@H](C)C(=O)OCc2cc(=O)n3cc(Br)ccc3n2)c1C	50µM*	6%	-1%	8.9µM*	?	?
COc1cc(OC)c([C@@H]2O[C@H](CO)[C@@H](O)[C@H](O)[C@H]2O)c(OC)c1	·	·	5%	·	·	·
CC(C)C(=O)Nc1cccc(-c2nc3ccccc3o2)c1	2%	-4%	0%	?	-14%	-1%
COc1ccc(C)cc1NC(=O)Cn1nc(N2CCN(c3ccccc3OC)CC2)ccc1=O	?	-9%	5%	-2%	-6%	-18%
CN(C)c1ccc(C(CNC(=O)c2ccc(C(C)(C)C)cc2)N2CCOCC2)cc1 (stereo unspecified)	36%	-6%	9%	-27%	-24%	4%[60.1 µM]
C/C(=N\NC(=O)c1ccc(N2CCCC2=O)cc1)c1ccccc1	42%	2%	2%[0.0935 µM]	24%	-17%	-7%
CCC(c1ccc(O)c(O)c1)C(CC)c1ccc(O)c(O)c1 (stereo unspecified)	18µM*	?	·	·	79µM*	50µM*
CCCCCN1N=C(C)CC1=O	1.1µM*	-2%	-2%	5%	-8%	1%
Cc1ccc(C(=O)COC(=O)CNC(=O)c2ccco2)cc1	16%	6%	3%	1%	1%	-3%
Cc1cc2c(=O)c(C(=O)c3ccncc3)cn(CC(=O)Nc3cccc(C)c3C)c2cc1C	?	14%	-14%	40µM*	-24%	2%[60.1 µM]
N#Cc1ccc(OCC(=O)Nc2nc(-c3cccnc3)cs2)cc1	?	-2%	-4%	·	50µM*	-20%
CC(C)/C=C1\CC/C(=C\c2ccc(N(C)C)cc2)C1=O	?	-11%	3%	-27%	-17%	-12%
C=C(/C=C/c1ccc(N(C)C)cc1)c1nc2ccccc2s1	?	25µM*	·	·	·	?
SMILES	POLI inh	FEN1 inh	TDP1 inh	Pol beta inh	Pol eta inh	Pol kappa inh
CC(=O)c1cccc(Nc2nc(-c3ccccc3)nc3ccccc23)c1	83%	-8%	·	17%	-9%	-14%
O=C(O)c1cc(S(=O)(=O)N2CC=C(c3ccccc3)CC2)ccc1O	9%	-13%	4%	·	?	-8%
Cc1ccc(/C=C2\Oc3c(ccc(O)c3CN3CCN(CCO)CC3)C2=O)cc1	-9%	-8%	5%	14%	1%	-22%
CCC(NC(C)C)C(O)c1ccc(O)c(O)c1 (stereo unspecified)	?	?	-6%	22%	-7%	8%[60.1 µM]
O=C(/C=C/c1ccco1)N1CCN(S(=O)(=O)c2cccs2)CC1	40µM*	-2%	-14%	50µM*	?	-13%
CCOc1ccccc1NC(=O)Cn1cc(C(=O)c2cccc(OC)c2)c(=O)c2ccc(C)nc21	-25%	-9%	5%	2%	5%	-23%
O=C1CCCC2=C1C(c1ccccc1Cl)N=C(Nc1nc3ccccc3o1)N2 (stereo unspecified)	·	·	2%	·	·	·
Cc1ccc2nc(-c3ccc(NC(=O)CSc4ccccc4)cc3)[nH]c2c1	35µM*	-5%	0%	22µM*	-11%	-4%[60.1 µM]
c1ccc(-c2noc(-c3cccnc3)n2)nc1	11%	-2%	2%	11%	-8%	4%
COC(=O)Cc1[nH]nc2c1C(c1ccc(O)c(OC)c1)C(C#N)=C(N)O2 (stereo unspecified)	8.9µM*	14%	·	-2%	45µM*	-32%
COc1cccc(N2CC(C(=O)Nc3nnc(SCCC4OCCO4)s3)CC2=O)c1 (stereo unspecified)	?	-3%	6%	-10%	45µM*	-19%
COc1ccc(NC(=O)CN2C(=O)S/C(=C/c3cccn3-c3ccc(C(=O)O)cc3)C2=O)cc1	·	·	20µM*	?	·	·
Cc1cc(-c2nnc(SCC(=O)c3ccc4c(c3)OCCO4)o2)no1	54%	-5%	-3%	40µM*	-13%	-7%
O=C(NN1C(=O)/C(=C/c2ccc(O)cc2)SC1=S)c1ccccc1O	?	-20%	·	-20%	79µM*	-26%
Cc1cc2nc(CO)[nH]c2cc1C	-3%	2%	·	7%	-9%	7%
Cc1ccc(C)c(SCC(=O)OC/C(O)=C(\C#N)c2nc3ccccc3[nH]2)c1	?	-8%	10%	?	45µM*	-28%
COc1ccc(NC(=O)c2cc3ccccc3cc2OC)cc1OC	-21%	-26%	·	29%	-12%	-14%
CCc1cc(CNC(=O)c2ccc(OC3CCN(CCc4ccccc4)CC3)cc2)on1	?	14%	14µM*	?	-13%	-22%
Cc1cc(C(=O)COc2cccc3cccnc23)c(C)n1C	8%	-8%	11%	11µM*	?	-12%
C#CCOCCOCCOCCNc1nc(N2CCN(C(=O)C(Cc3ccc(O)cc3)n3cc(C(N)CC(C)C)nn3)CC2)nc(N2CCN(C(=O)C(Cc3cc4ccccc4[nH]3)n3cc(C(N)C(C)CC)nn3)CC2)n1 (stereo unspecified)	·	·	6%	50µM*	·	·
